Records with an inconclusive call do not appear. Calls of active or inactive are those of the source. Unless noted, the call rests on the fitted dose curve; in most records, active means well fitted curve in either direction with a large enough effect (not every such curve was filed as active); inconclusive means small, poorly fitted or top-dose-only effect, or another doubt; inactive means flat fitted curve, though single readings scatter.
How the values were obtained:
[1] = biological target: Lysosomal acid glucosylceramidase (Homo sapiens) (UniProt P04062); test: Glucocerebrosidase-p2 (AID 348; in the data active means potency below about 10 µM; further: potency means the concentration at half of the fitted maximal effect); conditions: purified GBA, blue fluorogenic substrate, 40 min
In short: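 Compounds titrated from 0.6 nM upwards against 0.2 nM enzyme in pH 5.9 citric acid/KH2PO4, taurocholate, tween-20; blue fluorogenic substrate 80 uM, 40 min room temperature, stopped and read Ex 365/Em 440 for AC50.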

[2] = AP1 Signaling Pathway (AID 357); conditions: ME-180 AP-1-bla reporter, EGF-induced, beta-lactamase ratio, 5 h; at 7.69 µM (top of the series) unless noted;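 further: ME-180 reporter cells stimulated with EGF at its EC50 level; on the % scale 0 is the no-effect control and ±100 the full control effect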
In short: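 Modulation of EGF-driven AP-1 transcription was assessed with a beta-lactamase reporter in ME-180 cells. Compound and EC50 EGF were co-incubated 5 hours at 37 °C before 2.5-hour CCF4 loading at room temperature and dual-emission reading.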

[3] = biological target: Cytochrome P450 1A2 (Homo sapiens) (UniProt P05177); test: p450-cyp1a2 (AID 410; calls by dose curve; further: potency means the concentration at half of the fitted maximal effect;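 on activity change, negative = inhibition: -100% = full effect of reference inhibitor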); conditions: recombinant CYP1A2, luciferin-ME demethylation, luminescence; series mostly up to 57 µM
In short: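 20nM CYP1A2 with 100uM Luciferin-ME (at Km) in 100mM KPO4; compound preincubated 10 min, NADPH regeneration added, 60 min at room temperature. Luciferin quantified by luminescence after detection reagent; normalized to 57 uM furafylline.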

[4] = NFAT Signaling Pathway (AID 444); conditions: Jurkat NFAT-bla M1, carbachol, beta-lactamase ratio, 5 h; at 7.69 µM (top of the series) unless noted;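 further: carbachol stimulus at about its EC50 of 1 µM final; on the % scale 0 is the no-effect control and ±100 the full control effect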
In short: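 Jurkat cells with NFAT-driven β-lactamase reporter and co-expressed M1 receptor, stimulated with carbachol (final 1 uM, ~EC50), compound titration, 5 h at 37 °C. CCF4 loaded 1 h at RT; 460/530 nm ratio gave %activity and AC50.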

[5] = Stat Signaling Pathway (AID 446); conditions: ME-180 SIE beta-lactamase reporter, IL-6 stimulated, 5 h; at 7.69 µM (top of the series) unless noted;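 further: ME-180 cervical cancer cells given 40 pM IL-6 alongside compound; SIE-controlled beta-lactamase reporter measured as 460/530 nm FRET emission ratio; on the % scale 0 is the no-effect control and ±100 the full control effect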
In short: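 ME-180 cells carrying a SIE-driven beta-lactamase reporter are stimulated with 40 pM IL-6 for 5 h at 37C in the presence of compound. The 460/530 nm FRET substrate ratio is read after 2.5 h at RT. Data are normalised to 300 pM IL-6 and to 125 nM JAK inhibitor controls.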

[6] = biological target: Glucocorticoid receptor (Homo sapiens) (UniProt P04150); test: GR-EFC Redistribution (AID 451; calls by dose curve; further: potency means the concentration at half of the fitted maximal effect); conditions: CHO-K1 GR-EFC translocation, beta-gal luminescence, 2 h
In short: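 CHO-K1 cells expressing nuclear EA and GR-ED fragments of b-gal; compounds titrated up to 46 uM final, 2 h at 37 C. GR nuclear translocation read as complemented b-gal luminescence after 1 h RT detection.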

[7] = biological target: Mitogen-activated protein kinase 10 (Mus musculus) (UniProt Q61831); test: JNK3 AlphaScreen Assay (AID 530); conditions: JNK3 lysate, c-Jun phosphorylation; series mostly up to 57.1 µM;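 further: kinase came from lysate of stimulated human HepG2 cells; signal reports phosphorylation of biotinylated GST-cJun 1-79 at Ser73 with 10 µM ATP; on the % scale 0 is the no-effect control and ±100 the full control effect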
In short: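 Pre-activated (IL-1β/TNFα) JNK3 in HepG2 lysates phosphorylates biotin-GST-cJun(1-79), 10 uM ATP; anti-phospho-cJun(Ser73) AlphaScreen read at room temperature, pH 7.6 Tris buffer. Compounds pre-incubated 15 min as titrations.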

[8] = biological target: 3',5'-cyclic-AMP phosphodiesterase 4B (Homo sapiens) (UniProt Q07343); test: qHTS Assay for Inhibitors of PDE-IV (AID 607; active means well fitted activation curve with a large enough effect in the main read-out, with a control signal flat, not every such curve was filed as active; further: % of control where 0% means no effect); conditions: HEK293 ACTOne CNG channel cells, membrane potential fluorescence; series mostly up to 22.9 µM
In short: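 HEK293 ACTOne cells with CNG channel (1000/well), endogenous PDE4; membrane potential dye, compounds up to 22.9 uM final. Fluorescence Ex 535/Em 590; RO 20-1724 (100 uM final) as reference.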

[9] = qHTS Assay for Identification of Small Molecule Agonists for Hypoxia Response Element Signaling Pathway (AID 914; active means well fitted activation curve with a large enough effect in the signal ratio, with a control signal flat, not every such curve was filed as active; the % refers to the signal ratio; further: potency means the concentration at half of the fitted maximal effect; on activation: % of control where 0% means no effect); conditions: ME-180 (cervical carcinoma) HRE-bla reporter, beta-lactamase ratio, CoCl2, 17 h; activation: stronger effect = higher value
In short: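 qHTS titration; ME-180 HRE-bla cells; EC50 CoCl2 co-treatment, 17 h at 37 degrees Celsius; CCF4 dye, ex 405nm, em 460nm and 530nm; %Activity from ratio; AC50.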

[10] = qHTS Assay for Lipid Storage Modulators (AID 1519; calls by dose curve); conditions: Drosophila S3 cells, BODIPY lipid droplet/cell ratio, laser cytometry, cells loaded with oleic acid; for activity change, negative = inhibition: at 57.5 µM (top of the series)
In short: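 Cells seeded at 5,000 per well were treated with compounds over a concentration series and loaded with oleic acid (400 uM, as added). Lipid droplet fluorescence (488 nm excitation, 500-530 nm channel) was read by laser-scanning cytometry and normalized to 20 uM Triacsin C.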

[11] = biological target: Glucocorticoid receptor (Homo sapiens) (UniProt P04150); test: GR-GFP Redistribution (AID 450;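 active means compounds whose dose series gives a full or clear partial fitted curve of increased nuclear translocation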; further: potency means the concentration at half of the fitted maximal effect); conditions: U2OS GR-GFP nuclear translocation, laser cytometry, 2 h
[12] = biological target: Dual specificity protein kinase CLK4 (Homo sapiens) (UniProt Q9HAZ1); test: qHTS Assay for Inhibitors of CDC-like Kinase 4 (Kinase-Glo Assay) (AID 1770; active means well fitted curve in the direction sought with a large enough effect; an effect the other way counts as inactive or inconclusive; further: on the % scale 0 is the no-effect control and ±100 the full control effect; nearly all actives have a fitted effect of over 65% in size); conditions: recombinant Clk4, Kinase-Glo ATP depletion luminescence; series mostly up to 66.7 µM
In short: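 Recombinant human Clk4 (25 nM) phosphorylated RS repeat peptide (100 uM) with 1 uM ATP in Tris pH 7.5/MgCl2/EGTA/DTT/Triton buffer for 4.5 h at room temperature. Residual ATP was quantified by Kinase-Glo luciferase luminescence.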

[13] = biological target: Dual specificity protein kinase CLK4 (Homo sapiens) (UniProt Q9HAZ1); test: qHTS Assay for Inhibitors of CDC-like Kinase 4 (ADP-Glo Assay) (AID 1771; active means well fitted curve in the direction sought with a large enough effect; an effect the other way counts as inactive or inconclusive; further: on the % scale 0 is the no-effect control and ±100 the full control effect; nearly all actives have a fitted effect of over 70% in size); conditions: recombinant CLK4, ADP-Glo luminescence; series mostly up to 80 µM
In short: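 25 nM Clk4 with 100 uM RS repeat peptide and 1 uM ATP (final) in buffer with 2 mM MgCl2, 0.5 mM EGTA, 2.5 mM DTT, 0.01% Triton X-100; 1 h at room temperature; ADP-Glo luminescence for ADP formed.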

[14] = biological target: Dual specificity protein kinase CLK4 (Homo sapiens) (UniProt Q9HAZ1); test: qHTS Assay for Inhibitors of CDC-like Kinase 4 (ADP-FP Assay) (AID 1795; active means well fitted curve in the direction sought with a large enough effect; an effect the other way counts as inactive or inconclusive; further: on the % scale 0 is the no-effect control and ±100 the full control effect; nearly all actives have a fitted effect of over 60% in size); conditions: Transcreener ADP fluorescence polarization; series mostly up to 50 µM
In short: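 Recombinant human Clk4 (6.25 nM) phosphorylated RS repeat peptide (100 uM) with 1 uM ATP in Tris pH 7.5/MgCl2/EGTA/DTT/Triton buffer for one hour. ADP was quantified by Transcreener competitive fluorescence polarization against an ADP calibration curve.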

[15] = biological target: Ubiquitin carboxyl-terminal hydrolase 1 (Homo sapiens) (UniProt O94782); test: Inhibitors of USP1/UAF1: Pilot qHTS (AID 504865; active means well fitted curve in the direction sought with a large enough effect; an effect the other way counts as inactive or inconclusive;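 further: rhodamine fluorescence freed from ubiquitin-rhodamine substrate followed over time; top concentration of the series differs between compounds; on the % scale 0 is the no-effect control and ±100 the full control effect; nearly all actives have a fitted effect of over 35% in size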); conditions: purified USP1/UAF1, Ub-rhodamine cleavage fluorescence; series mostly up to 54.9 µM
In short: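 USP1/UAF1 complex (1nM) preincubated with compound 15 min at room temperature, then Ub-Rho substrate (150nM final) added. Fluorescence read kinetically at 480/540 nm, 6 reads every 60 seconds. Buffer: 50mM HEPES pH 7.8, 0.5mM EDTA, 0.1 mg/ml BSA, 1mM TCEP, 0.01% Tween-20.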

[16] = biological target: Cytochrome P450 2C9 (Homo sapiens) (UniProt P11712); test: qHTS Assay for Inhibitors and Substrates of Cytochrome P450 2C9 (AID 883; active means well fitted curve in the direction sought with a large enough effect; an effect the other way counts as inactive or inconclusive; further: potency means the concentration at half of the fitted maximal effect; nearly all actives have a fitted effect of over 60% in size); conditions: recombinant CYP2C9, luciferin-H luminescence, 60 min; series mostly up to 57.1 µM
In short: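 Signal: luciferase luminescence reporting luciferin produced by CYP2C9. Conditions: 10nM enzyme, Luciferin-H 100uM at KM, 25mM KPO4, 37C, 60 min NADPH-driven reaction. Reference: 57uM sulphaphenazole as 100% inhibition.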

[17] = biological target: Cytochrome P450 3A4 (Homo sapiens) (UniProt P08684); test: qHTS Assay for Inhibitors and Substrates of Cytochrome P450 3A4 (AID 884; active means well fitted curve in the direction sought with a large enough effect; an effect the other way counts as inactive or inconclusive; further: potency means the concentration at half of the fitted maximal effect; nearly all actives have a fitted effect of over 50% in size); conditions: recombinant CYP3A4, Luciferin-PPXE luminescence; series mostly up to 57.1 µM
In short: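 20 nM human CYP3A4 with 25 uM Luciferin-PPXE (at KM) in 200 mM KPO4, preincubated 10 min with compound; NADPH regeneration started a 60 min RT reaction. Luciferin detected by luminescence, normalized to 57 uM ketoconazole as full inhibition.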

[18] = biological target: Cytochrome P450 3A4 (Homo sapiens) (UniProt P08684); test: qHTS Assay for Activators of Cytochrome P450 3A4 (AID 885; active means well fitted curve in the direction sought with a large enough effect; an effect the other way counts as inactive or inconclusive; further: nearly all actives have a fitted effect of over 65% in size); conditions: recombinant CYP3A4, Luciferin-PPXE luminescence, 60 min; series mostly up to 57.1 µM
In short: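 Human CYP3A4 (20 nM) with Luciferin-PPXE at 25 uM (its KM) in 200 mM KPO4; 10 min compound preincubation, then NADPH regeneration and 60 min reaction at RT. Luciferin read by luminescence; normalized to 57 uM ketoconazole full inhibition.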

[19] = measured here: cell count channel max response
[20] = measured here: lipid channel max response

Sequence of Dual specificity protein kinase CLK4 (Homo sapiens) (Q9HAZ1 whole entry, looked up): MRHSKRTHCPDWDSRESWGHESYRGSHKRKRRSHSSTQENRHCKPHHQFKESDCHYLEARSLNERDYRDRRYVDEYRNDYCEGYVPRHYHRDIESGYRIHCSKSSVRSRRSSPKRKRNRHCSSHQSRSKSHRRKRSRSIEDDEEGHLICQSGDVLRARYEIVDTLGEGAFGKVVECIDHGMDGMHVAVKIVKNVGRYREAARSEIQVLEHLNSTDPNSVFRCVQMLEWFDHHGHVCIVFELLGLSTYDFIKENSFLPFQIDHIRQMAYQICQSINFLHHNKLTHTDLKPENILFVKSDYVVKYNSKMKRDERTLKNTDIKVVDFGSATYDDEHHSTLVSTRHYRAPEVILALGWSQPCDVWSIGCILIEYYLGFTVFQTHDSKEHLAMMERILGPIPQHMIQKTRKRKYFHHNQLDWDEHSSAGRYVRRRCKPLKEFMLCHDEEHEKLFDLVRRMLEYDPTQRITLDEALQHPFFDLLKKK
Sequence of Lysosomal acid glucosylceramidase (Homo sapiens) (P04062 whole entry, looked up): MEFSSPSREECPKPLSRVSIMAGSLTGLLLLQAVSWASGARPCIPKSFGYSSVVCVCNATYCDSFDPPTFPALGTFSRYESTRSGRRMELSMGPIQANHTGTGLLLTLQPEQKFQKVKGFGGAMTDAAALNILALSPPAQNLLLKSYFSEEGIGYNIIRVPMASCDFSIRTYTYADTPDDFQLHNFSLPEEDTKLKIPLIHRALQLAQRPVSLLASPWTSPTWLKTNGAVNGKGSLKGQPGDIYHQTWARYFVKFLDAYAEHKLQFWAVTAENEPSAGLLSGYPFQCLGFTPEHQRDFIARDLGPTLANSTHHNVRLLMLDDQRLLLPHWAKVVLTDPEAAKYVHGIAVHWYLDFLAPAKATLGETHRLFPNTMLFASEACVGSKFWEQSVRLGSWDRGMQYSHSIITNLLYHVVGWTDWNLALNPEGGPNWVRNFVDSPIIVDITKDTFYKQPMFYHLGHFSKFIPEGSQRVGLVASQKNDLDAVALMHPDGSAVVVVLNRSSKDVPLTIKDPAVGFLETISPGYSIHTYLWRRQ
Sequence of 3',5'-cyclic-AMP phosphodiesterase 4B (Homo sapiens) (Q07343 whole entry, looked up): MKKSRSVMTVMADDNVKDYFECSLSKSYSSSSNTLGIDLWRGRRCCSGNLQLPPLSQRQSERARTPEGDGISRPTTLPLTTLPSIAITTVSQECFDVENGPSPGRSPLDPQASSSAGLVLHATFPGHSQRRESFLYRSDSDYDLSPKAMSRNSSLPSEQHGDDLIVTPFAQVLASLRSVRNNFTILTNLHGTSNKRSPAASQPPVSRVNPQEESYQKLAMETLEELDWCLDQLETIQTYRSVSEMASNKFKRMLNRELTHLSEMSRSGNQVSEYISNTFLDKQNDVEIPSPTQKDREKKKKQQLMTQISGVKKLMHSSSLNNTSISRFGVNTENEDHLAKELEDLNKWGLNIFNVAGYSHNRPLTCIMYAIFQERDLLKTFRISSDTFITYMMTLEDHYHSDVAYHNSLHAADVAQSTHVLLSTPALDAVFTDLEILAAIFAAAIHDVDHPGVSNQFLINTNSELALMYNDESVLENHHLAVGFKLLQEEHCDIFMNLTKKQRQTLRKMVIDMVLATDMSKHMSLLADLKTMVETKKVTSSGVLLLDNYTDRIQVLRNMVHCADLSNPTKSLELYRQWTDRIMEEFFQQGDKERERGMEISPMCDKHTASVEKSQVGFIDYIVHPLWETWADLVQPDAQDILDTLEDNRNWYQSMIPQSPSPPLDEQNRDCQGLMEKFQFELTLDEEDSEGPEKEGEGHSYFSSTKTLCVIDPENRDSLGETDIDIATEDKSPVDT
Sequence of Glucocorticoid receptor (Homo sapiens) (P04150 whole entry, looked up, the tested form may be a part): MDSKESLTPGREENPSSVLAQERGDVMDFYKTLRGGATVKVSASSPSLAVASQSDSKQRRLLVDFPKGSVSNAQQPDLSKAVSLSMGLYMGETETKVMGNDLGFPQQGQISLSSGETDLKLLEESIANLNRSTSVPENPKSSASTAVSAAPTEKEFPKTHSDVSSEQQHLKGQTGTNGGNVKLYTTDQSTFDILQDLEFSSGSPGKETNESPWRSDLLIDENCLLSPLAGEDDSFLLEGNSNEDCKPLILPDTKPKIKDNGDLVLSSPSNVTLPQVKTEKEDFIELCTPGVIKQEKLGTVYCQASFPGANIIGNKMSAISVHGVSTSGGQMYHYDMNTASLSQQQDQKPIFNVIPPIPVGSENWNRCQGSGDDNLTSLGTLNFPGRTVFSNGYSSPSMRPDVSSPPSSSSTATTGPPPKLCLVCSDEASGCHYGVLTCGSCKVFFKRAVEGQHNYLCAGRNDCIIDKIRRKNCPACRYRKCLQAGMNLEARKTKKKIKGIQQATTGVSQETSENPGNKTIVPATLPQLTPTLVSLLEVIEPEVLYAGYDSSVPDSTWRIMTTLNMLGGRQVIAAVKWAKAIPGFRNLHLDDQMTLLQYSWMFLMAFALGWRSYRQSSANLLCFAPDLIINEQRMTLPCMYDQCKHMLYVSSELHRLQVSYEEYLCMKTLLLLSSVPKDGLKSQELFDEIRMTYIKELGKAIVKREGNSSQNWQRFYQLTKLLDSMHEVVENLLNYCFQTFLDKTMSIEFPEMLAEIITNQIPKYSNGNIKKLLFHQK
Sequence of Cytochrome P450 1A2 (Homo sapiens) (P05177 whole entry, looked up): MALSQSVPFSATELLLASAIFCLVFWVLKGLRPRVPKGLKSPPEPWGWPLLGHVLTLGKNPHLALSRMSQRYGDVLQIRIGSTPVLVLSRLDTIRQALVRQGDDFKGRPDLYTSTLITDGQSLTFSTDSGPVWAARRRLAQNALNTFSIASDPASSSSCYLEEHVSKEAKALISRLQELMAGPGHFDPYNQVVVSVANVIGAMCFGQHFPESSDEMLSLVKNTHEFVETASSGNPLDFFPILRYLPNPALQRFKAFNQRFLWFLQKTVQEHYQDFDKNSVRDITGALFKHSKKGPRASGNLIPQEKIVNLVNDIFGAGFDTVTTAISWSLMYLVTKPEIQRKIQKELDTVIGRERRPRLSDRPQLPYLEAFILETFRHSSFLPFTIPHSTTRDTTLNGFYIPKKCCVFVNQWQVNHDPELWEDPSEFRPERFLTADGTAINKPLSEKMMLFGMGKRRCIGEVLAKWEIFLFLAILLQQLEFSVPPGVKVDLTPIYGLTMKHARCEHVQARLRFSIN
Sequence of Cytochrome P450 3A4 (Homo sapiens) (P08684 whole entry, looked up): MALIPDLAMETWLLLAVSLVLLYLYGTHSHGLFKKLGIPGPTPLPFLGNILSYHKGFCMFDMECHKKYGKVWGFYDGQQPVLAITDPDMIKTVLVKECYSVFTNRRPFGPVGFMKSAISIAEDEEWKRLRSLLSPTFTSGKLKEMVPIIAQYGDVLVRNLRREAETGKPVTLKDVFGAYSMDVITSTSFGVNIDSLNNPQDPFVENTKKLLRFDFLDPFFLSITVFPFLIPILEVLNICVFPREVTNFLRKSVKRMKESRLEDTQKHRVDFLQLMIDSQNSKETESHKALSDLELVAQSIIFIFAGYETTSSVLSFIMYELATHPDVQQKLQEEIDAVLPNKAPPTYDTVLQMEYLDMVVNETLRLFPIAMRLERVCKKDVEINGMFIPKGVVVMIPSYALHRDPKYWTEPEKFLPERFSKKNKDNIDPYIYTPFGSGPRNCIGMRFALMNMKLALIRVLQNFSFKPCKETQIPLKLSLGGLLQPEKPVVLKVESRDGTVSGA
Sequence of Ubiquitin carboxyl-terminal hydrolase 1 (Homo sapiens) (O94782 whole entry, looked up): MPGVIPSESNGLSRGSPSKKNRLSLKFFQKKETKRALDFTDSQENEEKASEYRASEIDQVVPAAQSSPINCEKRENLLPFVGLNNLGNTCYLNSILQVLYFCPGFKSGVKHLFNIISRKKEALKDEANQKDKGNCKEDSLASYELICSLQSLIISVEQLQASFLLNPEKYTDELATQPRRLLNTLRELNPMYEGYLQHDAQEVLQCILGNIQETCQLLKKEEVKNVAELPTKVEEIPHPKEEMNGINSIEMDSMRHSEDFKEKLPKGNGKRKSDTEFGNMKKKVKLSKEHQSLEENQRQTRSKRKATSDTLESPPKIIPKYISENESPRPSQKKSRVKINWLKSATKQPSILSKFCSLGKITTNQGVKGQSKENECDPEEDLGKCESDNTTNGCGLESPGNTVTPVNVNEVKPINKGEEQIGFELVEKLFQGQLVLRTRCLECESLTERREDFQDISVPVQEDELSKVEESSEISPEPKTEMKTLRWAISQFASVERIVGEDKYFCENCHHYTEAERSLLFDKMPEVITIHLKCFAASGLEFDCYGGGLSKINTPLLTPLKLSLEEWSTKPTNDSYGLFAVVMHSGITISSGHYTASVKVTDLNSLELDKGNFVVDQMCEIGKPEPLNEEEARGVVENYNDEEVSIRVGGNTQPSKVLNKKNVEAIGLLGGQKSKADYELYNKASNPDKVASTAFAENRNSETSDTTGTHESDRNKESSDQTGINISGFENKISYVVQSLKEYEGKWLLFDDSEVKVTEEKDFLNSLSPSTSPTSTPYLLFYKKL
Sequence of Cytochrome P450 2C9 (Homo sapiens) (P11712 whole entry, looked up): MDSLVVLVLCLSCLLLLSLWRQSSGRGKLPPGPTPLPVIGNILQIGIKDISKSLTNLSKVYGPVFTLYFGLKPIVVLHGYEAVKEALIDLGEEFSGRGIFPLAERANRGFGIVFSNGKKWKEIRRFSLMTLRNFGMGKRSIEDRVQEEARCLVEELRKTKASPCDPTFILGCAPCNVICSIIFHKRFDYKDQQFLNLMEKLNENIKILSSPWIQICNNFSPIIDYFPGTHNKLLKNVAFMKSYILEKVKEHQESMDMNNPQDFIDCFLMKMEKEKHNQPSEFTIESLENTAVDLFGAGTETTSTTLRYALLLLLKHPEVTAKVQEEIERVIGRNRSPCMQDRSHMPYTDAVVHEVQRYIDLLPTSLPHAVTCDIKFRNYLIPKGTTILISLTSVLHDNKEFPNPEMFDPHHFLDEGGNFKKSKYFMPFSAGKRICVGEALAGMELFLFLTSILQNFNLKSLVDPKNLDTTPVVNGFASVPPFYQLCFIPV

COc1ccc(NC(=O)N2CC3(CCN(C(C)=O)CC3)C2)cc1
23.3%: max response [10, 20]
inactive: Potency [1] > 11.4 µM | activity change, negative = inhibition [2] 8.48% | Potency [3] | activity change, negative = inhibition [4] -0.444% | activity, negative = inhibition [5] -0.267% | Potency [6] > 46 µM | outcome [7] | Potency [8] | activation [9] -8.17% | activity change, negative = inhibition [10] 3.83%
13.9%: max response [10, 19]

COc1cccc(Cn2c(=O)c(-c3ccc(F)cc3)nc3cnc(OC)nc32)c1
25.9%: max response [10, 19]
31.8%: max response [10, 20]
inactive: Potency [1] > 11.4 µM | activity change, negative = inhibition [2] -1.52% | activity change, negative = inhibition [4] -0.296% | activity, negative = inhibition [5] 6.3% | Potency [11] > 9.22 µM | Potency [6] > 46 µM | outcome [7] | Potency [8] | activity change, negative = inhibition [10] 7.13% | Potency [12] | Potency [13] | Potency [14] | Potency [15]

O=C(Nc1cccc(F)c1)N1CCCC2(CCN(C(=O)c3ccncc3)CC2)C1
active: Potency [3] 12.6 µM | Potency [16] 0.0794 µM | Potency [17] 6.31 µM
19.3%: max response [10, 19]
28.5%: max response [10, 20]
inactive: Potency [1] > 11.4 µM | activity change, negative = inhibition [2] -4.33% | activity change, negative = inhibition [4] -19.9% | Potency [6] > 46 µM | outcome [7] | Potency [8] | Potency [18] | activity change, negative = inhibition [10] 6.14%

COCCn1c(=O)c(-c2ccc(Cl)cc2)nc2cnc(Nc3ccccc3)nc21
10.8%: max response [10, 19]
12.1%: max response [10, 20]
inactive: Potency [1] > 11.4 µM | Potency [11] > 9.22 µM | Potency [6] > 46 µM | outcome [7] | Potency [8] | activity change, negative = inhibition [10] 3.97% | Potency [12] | Potency [13] | Potency [14]
active: Potency [3] 20 µM | Potency [9] 2.51 µM
